Screening results from PubChem BioAssay.
Sampled rows, rich in hits. Any-hit rate of the full collection: about 3.4%.
Gli-Sufu block: Gli-Sufu pathway antagonists, primary screen, luciferase luminescence, Sufu-KO-LIGHT cells, uHTS; inhibition, % at 5 µM; 340,000 compounds, 0.74% hits; Sufu-KO-LIGHT fibroblasts, Gli luciferase reporter luminescence;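 active means inhibition above about 55%, limit read from the data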
H9c2 protect: cardioprotection against H2O2-induced cell death, primary screen, uHTS, H9c2 cells, ATPLite luminescence | H9c2 cardiomyocytes, H2O2 injury protection, 2 h | protection from H2O2 cell death, % at 20 µM | 360,000 compounds, 0.63% hits | AID 588492, 2011;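 active means compounds giving at least 50% protection of heart cells from peroxide-induced death in the single-dose screen, raw or plate-pattern-corrected value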
SMARCA2 act: SMARCA2 (BRM) function activators, primary screen, cell-based, luminescence, high throughput; MG213 cells, MMTV-luciferase reporter, dexamethasone, overnight; activation, % at 9.1 µM; 370,000 compounds, 1% hits; AID 652017, 2013; in the data active means activation above about 7.8%
GAA850 FXN act: FXN promoter activators, primary screen, cell-based, luciferase luminescence, HEK293 lucGAA850. HEK293 lucGAA850 FXN promoter luciferase reporter, 24 h; percent of 10 µM SAHA response. activation, % at 6 µM. 360,000 compounds, 0.56% hits. AID 540364, 2011;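 active means activation above the average of all compounds screened plus 3 SD, cutoff fixed separately per campaign, cut at about 7.5% in these data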
GalR3 antag: GalR3 antagonists in HEK293 cells, primary screen, cell-based, fluorescence readout. Galanin receptor type 3 (Homo sapiens), O60755. HEK293 GalR3-CNG cAMP membrane potential fluorescence; galR3 body fused to GalR1 C-terminus. inhibition, % at 3 µM. 360,000 compounds, 0.44% hits;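 active means inhibition above the screen-wide average plus 3 SD, cut at about 13% in these data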;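 further: forskolin and galanin both at EC90 stimulate the cells; cAMP rise reported by CNG channel membrane potential dye signal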
Target sequence (O60755 1-299 limits assumed): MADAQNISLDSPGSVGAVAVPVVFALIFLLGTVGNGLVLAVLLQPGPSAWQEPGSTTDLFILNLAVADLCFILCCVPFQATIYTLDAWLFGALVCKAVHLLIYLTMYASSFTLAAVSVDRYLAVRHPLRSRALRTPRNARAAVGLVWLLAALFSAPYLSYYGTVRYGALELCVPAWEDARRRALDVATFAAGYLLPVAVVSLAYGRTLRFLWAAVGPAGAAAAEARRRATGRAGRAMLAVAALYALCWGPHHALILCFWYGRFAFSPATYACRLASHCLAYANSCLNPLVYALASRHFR
COUP-TFII inh: NR2F2 transcriptional activity inhibitors, primary screen, cell-based, luciferase reporter, HEK293T, luminescence. COUP transcription factor 2 (Homo sapiens), P24468. AID 686940, 2013. 370,000 compounds, 0.7% hits. inhibition, % at 8.6 µM. HEK293T NGFI-A luciferase reporter;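 active means inhibition above a per-plate cutoff, mean inhibition of test wells between control levels plus 3 SD, cut at about 38% in these data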;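 further: cells cotransfected with COUP-TFII expression vector driving the NGFI-A reporter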
Target sequence (P24468 whole entry, looked up): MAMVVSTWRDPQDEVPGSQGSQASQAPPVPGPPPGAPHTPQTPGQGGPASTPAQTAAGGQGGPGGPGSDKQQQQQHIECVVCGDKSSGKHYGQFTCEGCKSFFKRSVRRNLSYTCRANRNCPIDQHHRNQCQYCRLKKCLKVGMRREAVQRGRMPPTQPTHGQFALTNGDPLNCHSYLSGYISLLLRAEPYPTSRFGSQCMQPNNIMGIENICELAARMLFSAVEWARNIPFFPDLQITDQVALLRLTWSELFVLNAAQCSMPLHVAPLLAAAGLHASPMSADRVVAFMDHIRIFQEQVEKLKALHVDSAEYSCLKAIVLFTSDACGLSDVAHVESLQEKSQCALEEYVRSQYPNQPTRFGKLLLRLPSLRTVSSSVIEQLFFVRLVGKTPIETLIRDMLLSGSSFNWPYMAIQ
GAA30 counter: GAA30 FXN promoter activators, confirmation, counter-screen for GAA850 frataxin promoter activator project, cell-based, luminescence, HEK293, lucGAA30, triplicate; HEK293 lucGAA30 FXN promoter luciferase, 24 h; DMSO = 0%, 5 µM ipriflavone = 100%; 1,900 compounds, 66% hits; AID 588350, 2011; activation, % at 6 µM; shares compounds with GAA850 FXN act;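 active means mean activation above the mean of solvent-only control wells plus 3 SD, cut at about 22% in these data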;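 further: counterscreen of GAA850 promoter hits where activity marks nonselective or luminescence artifacts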
GAA850 confirm: FXN GAA850 promoter activators in reporter cells, confirmation, cell-based, luminescence, HEK293 lucGAA850, triplicate; HEK293 lucGAA850 FXN promoter luciferase reporter, 24 h; 100% = activation by SAHA; 1,900 compounds, 86% hits; AID 588351, 2011; activation, % at 6 µM; shares compounds with GAA850 FXN act;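 active means mean activation above a set limit taken from the primary screen, cut at about 8% in these data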
GalR3 antag conf: GalR3 antagonist hit confirmation, cell-based, fluorescence, triplicate. shares compounds with GalR3 antag. HEK293 GalR3 CNG cAMP biosensor, membrane potential fluorescence; galR3 fused to GalR1 carboxy tail; challenged with forskolin and galanin at EC90. inhibition, % at 3 µM. 1,600 compounds, 59% hits. AID 652245, 2013;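 active means inhibition above the primary screen's cutoff, the mean inhibition of all screened compounds plus 3 SD, cut at about 13% in these data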
HEK-CNG parental: nonspecific cAMP agonists in parental HEK-CNG cells, counter-screen for GalR3 antagonist project, cell-based, fluorescence, high throughput. shares compounds with GalR3 antag. HEK293-CNG parental cells, cAMP membrane potential fluorescence; normalised: DMSO wells 0%, forskolin wells 100%. activation, % at 3 µM. 1,600 compounds, 10% hits; in the data active means activation above about 1.3%
SMARCA2 act conf: SMARCA2 (BRM) function activators, confirmation, cell-based, luminescence, triplicate; shares compounds with SMARCA2 act; MG213 cells, MMTV-luciferase with dexamethasone, overnight; MG213 cells expressing E1A, Rb sequestered; DMSO wells 0%, reference activator 100%; activation, % at 9.1 µM; 3,500 compounds, 30% hits; AID 652260, 2013;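 active means activation above its plate's cutoff, the mean activation of tested wells plus 3 SD, cut at about 7.9% in these data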
VP16 Luc act: GAL4-VP16 luciferase reporter activation, counter-screen for SMARCA2 (BRM) activator project, cell-based, pG5luc, luminescence, high throughput; shares compounds with SMARCA2 act; HEK293 GAL4-VP16 pG5luc reporter; scaled: DMSO wells 0%, SAHA wells 100%; activation, % at 9.1 µM; 3,500 compounds, 41% hits; AID 686939, 2013;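 active means activation above the solvent-only control well mean plus 3 SD, averaged across control plates, cut at about 5.2% in these data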
Of the large screens only hits and unclear results are named; the others gave an inactive call (follow-up assays come after a bar, where shown).

Cc1oc(-c2ccc(Cl)cc2)nc1CS(=O)CC(=O)NCc1ccccn1 (centres undefined)	none
CC(C)(C)OC(=O)CC(S(=O)(=O)c1ccccc1)S(=O)(=O)c1ccccc1	GAA850 FXN act 18.3 (no result: Gli-Sufu block) | GAA30 counter inactive | GAA850 confirm 42.2
COc1cc2c(cc1OC)-c1cc(N3CCCCCC3)nc(=O)n1CC2	GAA850 FXN act 12.7, GalR3 antag 50.0 | GAA30 counter 30.9 | GAA850 confirm 16.4 | GalR3 antag conf 14.1 | HEK-CNG parental inactive
CSC(=S)NN=C(C)c1cccc(C)n1	Gli-Sufu block 91.8, GAA850 FXN act 16.4 | GAA30 counter inactive | GAA850 confirm inactive
CCOc1ccc2nc(SCC#N)c(C#N)cc2c1	SMARCA2 act 8.8, GAA850 FXN act 8.2 | GAA30 counter 107.6 | GAA850 confirm 31.7 | SMARCA2 act conf 7.8 | VP16 Luc act 6.6
Cc1ccc2[nH]c3c(N4CCOCC4)ncnc3c2c1	none
CC1Oc2ccccc2C=C1/C=N/Nc1ccc(C(=O)O)cc1 (centres undefined)	GAA850 FXN act 10.2, GalR3 antag 13.7 | GAA30 counter 97.4 | GAA850 confirm 38.4 | GalR3 antag conf 13.9 | HEK-CNG parental inactive
CCN1CCCC1CNC(=O)c1ccc2c(c1)NC(=O)/C(=C\c1ccc(OC)c(OC)c1)S2 (centres undefined)	SMARCA2 act 8.6, GAA850 FXN act 7.7 | GAA30 counter inactive | GAA850 confirm inactive | SMARCA2 act conf 11.7 | VP16 Luc act inactive
CCn1c2ccccc2c2cc(NC(=O)COc3ccc(OC)cc3)ccc21	none
CN(/N=C/c1cccnc1)c1cnc2ccccc2n1	SMARCA2 act 9.0, GAA850 FXN act 9.3 | GAA30 counter 131.7 | GAA850 confirm 34.3 | SMARCA2 act conf 19.4 | VP16 Luc act 11.4
Cc1cc(C(=O)N/N=C/c2cc(Cl)cc([N+](=O)[O-])c2O)c2ccccc2n1	none
C=C1CC(Cn2cc(Br)c(=O)[nH]c2=O)(c2ccc(-c3ccccc3)cc2)OC1=O (centres undefined)	GAA850 FXN act 10.7 | GAA30 counter inactive | GAA850 confirm 52.2
COc1cc2c(cc1OC)-c1cc(NC3CCCCCC3)nc(=O)n1CC2	GAA850 FXN act 12.1, GalR3 antag 52.1 | GAA30 counter 26.1 | GAA850 confirm 12.1 | GalR3 antag conf 58.1 | HEK-CNG parental inactive
Cc1c(C(=O)NCc2ccc(Cl)c(Cl)c2)sc(=O)n1Cc1cccc(F)c1	none (no result: Gli-Sufu block)
CCOc1cccc(Nc2cc3n(c(=O)n2)CCc2cc(OC)c(OC)cc2-3)c1	H9c2 protect 60.4, GAA850 FXN act 9.6, GalR3 antag 16.5 | GAA30 counter inactive | GAA850 confirm 12.1 | GalR3 antag conf 56.2 | HEK-CNG parental inactive
OCC1OC(n2cnc3c(NC4CCCCC4)ncnc32)C(O)C1O (centres undefined)	GAA850 FXN act 9.6, GalR3 antag 35.8 | GAA30 counter 37.1 | GAA850 confirm 16.7 | GalR3 antag conf 49.3 | HEK-CNG parental inactive
COn1c(SCc2cccnc2)nc2ccccc2c1=O	none (no result: GalR3 antag) | GalR3 antag conf inactive | HEK-CNG parental inactive
COc1ccc(OC)c(CNS(=O)(=O)c2cc(-c3cc(C)no3)ccc2OC)c1	none
COc1ccc(CNC(=O)C2=CC(c3ccc(OC)c(OC)c3)=NS(=O)(=O)N2C)cc1	none (no result: GalR3 antag)
CCOC(=O)c1ccccc1NC(=O)CSc1nc2ccccc2c(=O)n1CCCN1CCOCC1	none
Oc1ccccc1-n1c(-c2ccccc2)ccc1-c1ccccc1	none
O=C(/C=C/c1ccccc1)CC(=O)c1ccccc1O	GAA850 FXN act 8.9 | GAA30 counter 72.4 | GAA850 confirm 29.1
CCN(CC(O)c1cccc(O)c1)C(=O)C12CC3CC(CC(C3)C1)C2 (centres undefined)	GAA850 FXN act 19, GalR3 antag 17 | GAA30 counter 33 | GAA850 confirm 23 | GalR3 antag conf 57 | HEK-CNG parental 2.0
COc1ccccc1N(Cc1ccccc1)S(=O)(=O)c1cccc(C(=O)Nc2cccc(C)n2)c1	none
